Hits are enriched below; roughly 4.4% of the tested compounds scored in any of these assays.
SKKanGAS inh: S. pyogenes SKKanGAS growth inhibitors in kanamycin, primary screen, streptokinase expression inhibitor project, SKKanGAS strain, BacTiter-Glo luminescence | 6 h | inhibition, % at 7.5 µM | AID 1662, 2009 | 300,000 compounds, 1.3% hits;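 active = mean replicate score, as percent of positive control median, at least 50; inconclusive = mean below 50 but one replicate at or above 50; inactive = mean and every replicate below 50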;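 also: strain carries kanamycin resistance gene driven by streptokinase promoter and grows in 40 µg/ml kanamycin; loss of luminescence reflects streptokinase promoter inhibition or plain growth inhibition; 0% = median of DMSO wells and 100% = positive control at its reference dose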
tim10-1 inh: growth inhibitors of tim10-1 mutant yeast, primary screen, luminescence, uHTS; inhibition, % at 20 µM; 330,000 compounds, 2.2% hits; AID 463190, 2010; S. cerevisiae tim10-1 ts strain growth, BacTiter-Glo, 24 h;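 active = inhibition of at least 40%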;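 also: mutant grown at 25 °C; 0% = DMSO wells with yeast and 100% = wells holding no yeast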
PfHsp90 set2: growth inhibition of PfHsp90-expressing yeast, primary screen, antimalarial PfHsp90 inhibitor project, S. cerevisiae, BacTiter-Glo luminescence, single point, set 2; BacTiter-Glo ATP, 48 h; yeast lacking PDR1 and PDR3 efflux regulators; inhibition, % at 9.4 µM; 310,000 compounds, 0.32% hits;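 active = every replicate shows inhibition above about 80%, whatever the replicate mean, limit read from the data; inconclusive = mean inhibition reaches the set limit but some replicate falls short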;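 also: 0% = DMSO neutral controls and 100% = 20 µM radicicol positive controls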
TIM10 inh: growth inhibitors of isogenic TIM10 control yeast, primary screen, counter-screen for tim10-1 yeast inhibitor project, luminescence, uHTS; inhibition, % at 10 µM; S. cerevisiae TIM10 strain growth, BacTiter-Glo luminescence, 24 h; AID 463195, 2010; 330,000 compounds, 1.4% hits;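 active = inhibition of 40% or more at the single tested concentration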;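 also: wild-type TIM10 isogenic control strain grown at permissive 25 °C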
tim23-1 inh: growth inhibitors of tim23-1 mutant yeast, primary screen, luminescence, uHTS; S. cerevisiae tim23-1 growth, BacTiter-Glo luminescence, 24 h; inhibition, % at 20 µM; 330,000 compounds, 1.3% hits;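 active = growth inhibition of the mutant yeast at or above 50%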;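 also: temperature-sensitive mutant grown at 25 °C; plate controls were DMSO-treated mutant yeast for no effect and medium wells lacking yeast for full effect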
tim10 confirm: growth inhibitors of wild-type TIM10 yeast, confirmation, counter-screen for tim10-1 synthetic lethality project, single concentration, luminescence, S. cerevisiae | 4,600 compounds, 63% hits | shares compounds with TIM10 inh | S. cerevisiae tim10 strain growth, BacTiter-Glo luminescence, 24 h | inhibition, % at 10 µM | AID 463215, 2010;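 active = inhibition of yeast growth at or above a set limit in either of two replicates at 10 µM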;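 also: this counterscreen used the strain with wild-type TIM10; 0% = yeast with DMSO and 100% = medium wells lacking yeast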
tim23-1 conf: tim23-1 mutant yeast growth inhibitors, confirmation, luminescence, single concentration; S. cerevisiae tim23-1 growth, BacTiter-Glo luminescence, 24 h; inhibition, % at 20 µM; 4,400 compounds, 83% hits; shares compounds with tim23-1 inh;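 active = inhibition above about 39% in either of two replicate wells at 20 µM, limit read from the data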;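 also: temperature-sensitive tim23-1 mutant grown at 25 °C; 0% = DMSO wells with yeast and 100% = medium wells without yeast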
* hit, by the source's call.

For Cc1ccc(C)c(C(=O)Nc2cc(C)nn2-c2nc(C)cc(C)n2)c1 the results were SKKanGAS inh 48.0, tim10-1 inh 8.9, PfHsp90 set2 -24.9, TIM10 inh 43.2*, tim23-1 inh 53.8*, tim10 confirm 42.8* and tim23-1 conf 48.3*.
`CC(=O)c1c(C)[nH]c(C(=O)COC(=O)c2c(-c3ccccc3)noc2C)c1C` gave tim10-1 inh -5.7, PfHsp90 set2 5.7, TIM10 inh -8.7 and tim23-1 inh 9.7.
`O=C(Nc1ccccc1C(=O)NCc1ccccc1)c1ccccc1Br` gave SKKanGAS inh 0.2, tim10-1 inh 15.1, PfHsp90 set2 11.1, TIM10 inh 16.3 and tim23-1 inh 33.6.
`O=C(/C=C/c1ccccc1)Nc1cccc(C(=O)N2CCCCC2)c1` gave PfHsp90 set2 -33.7.
Cc1csc(=O)n1CCC(=O)NCc1ccc(F)cc1 was read as tim10-1 inh 7.9, PfHsp90 set2 -22.5, TIM10 inh 2.3 and tim23-1 inh 2.1.
`O=C(N/N=C/C(Br)=C/c1ccccc1)c1cccs1` gave SKKanGAS inh -2.8, tim10-1 inh 20.5, PfHsp90 set2 26.3, TIM10 inh 41.5*, tim23-1 inh 61.1*, tim10 confirm 27.9 and tim23-1 conf 76.2*.
`N/C(=N\OC(=O)c1ccco1)c1cccnc1` gave SKKanGAS inh -17.4, tim10-1 inh -8.2, PfHsp90 set2 5.2, TIM10 inh -6.7 and tim23-1 inh 8.4.
Screening O=Cc1cn(-c2ccccc2)nc1-c1ccncc1 returned SKKanGAS inh -1.9, tim10-1 inh 23.3, TIM10 inh 46.7*, tim23-1 inh 55.7*, tim10 confirm 38.5* and tim23-1 conf 46.8*.
Screening S=C(NCCc1ccccc1)NC1CCC(NC(=S)NCCc2ccccc2)CC1 (stereo unspecified) returned SKKanGAS inh -5.1, tim10-1 inh 6.0, PfHsp90 set2 -10.9, TIM10 inh -6.1 and tim23-1 inh -8.1.
For N#CC1(c2nc3ccccc3[nH]2)CC1c1ccc2c(c1)OCO2 (stereo unspecified) the results were SKKanGAS inh -1.9, tim10-1 inh 33.5, TIM10 inh 55.8*, tim23-1 inh 56.2*, tim10 confirm 31.9* and tim23-1 conf 71.9*.
Screening Brc1ccc2ncnc(Nc3cccc4ccccc34)c2c1 returned SKKanGAS inh 1.9, tim10-1 inh 28.3, PfHsp90 set2 -42.9, TIM10 inh 41.4*, tim23-1 inh 72.6*, tim10 confirm 28.7 and tim23-1 conf 47.4*.
`Oc1ccc(CN2CCCCC2)c2cccnc12` gave SKKanGAS inh -6.7, tim10-1 inh 2.3, PfHsp90 set2 -14.8, TIM10 inh 14.0 and tim23-1 inh -7.2.
`N/C(=N\OC(=O)c1ccc(Br)o1)c1ccccn1` gave SKKanGAS inh -4.0, tim10-1 inh 28.7, PfHsp90 set2 13.3, TIM10 inh 25.9 and tim23-1 inh 16.6.
`CC(C)NC(=S)N/N=C/c1cc(Br)ccc1O` gave SKKanGAS inh 61.5*, tim10-1 inh 39.1, PfHsp90 set2 -40.8, TIM10 inh 55.5*, tim23-1 inh 55.1*, tim10 confirm -9.7 and tim23-1 conf -5.6.
Screening O=C(Nc1cc(Cl)cc(Cl)c1)N1CCCC1 returned SKKanGAS inh 58.7*, tim10-1 inh 21.8, PfHsp90 set2 13.1, TIM10 inh 48.4*, tim23-1 inh 53.7*, tim10 confirm 25.4 and tim23-1 conf 45.6*.
Screening CCOc1ccc(C2=NNC(c3cccs3)=Nc3ccc(OC)cc32)cc1 returned SKKanGAS inh 11.8, tim10-1 inh 30.4, PfHsp90 set2 -8.2, TIM10 inh 54.9*, tim23-1 inh 64.4*, tim10 confirm 43.3* and tim23-1 conf 69.6*.
`O=C(Nc1nnc(C2=COCCO2)o1)c1ccc(F)cc1` gave SKKanGAS inh 24.5, tim10-1 inh 10.4, PfHsp90 set2 -1.7, TIM10 inh 1.9 and tim23-1 inh 10.4.
For N#C/C(=C/c1cccc(O)c1)C(=O)NCc1ccc(Cl)cc1 the results were SKKanGAS inh 3.7, tim10-1 inh 36.7, PfHsp90 set2 -22.0, TIM10 inh 71.1*, tim23-1 inh 77.4*, tim10 confirm 77.2* and tim23-1 conf 75.0*.
Cc1ccc2nc(-c3ccccc3N)[nH]c2c1 was read as SKKanGAS inh 4.9, tim10-1 inh 27.5, PfHsp90 set2 21.8, TIM10 inh 43.7*, tim23-1 inh 67.5*, tim10 confirm 14.4 and tim23-1 conf 30.6.
For CCc1ccc(-c2cc(C(=O)N3N=C(C(F)F)CC3(O)C(F)F)c3ccccc3n2)cc1 (stereo unspecified) the results were SKKanGAS inh 17.3, tim10-1 inh 39.9, PfHsp90 set2 111.5*, TIM10 inh 48.5*, tim23-1 inh 53.7*, tim10 confirm 26.4 and tim23-1 conf 29.0.
`N#Cc1ccc(S(=O)(=O)N2CCC(C(=O)N3CCN(Cc4ccc5c(c4)OCO5)CC3)CC2)cc1` gave tim10-1 inh 8.8, PfHsp90 set2 3.7, TIM10 inh 7.2 and tim23-1 inh 1.6.
Screening O=C(CNC(=S)NC(=O)c1cccs1)c1ccccc1 returned SKKanGAS inh -1.4, tim10-1 inh 37.0, PfHsp90 set2 16.8, TIM10 inh 44.2*, tim23-1 inh 62.7*, tim10 confirm -21.1 and tim23-1 conf 67.0*.
For O=C(N/N=C/c1cc(Br)ccc1O)c1ccccc1Cl the results were SKKanGAS inh 68.4*, tim10-1 inh 35.5, PfHsp90 set2 -54.2, TIM10 inh 64.9*, tim23-1 inh 78.9*, tim10 confirm -34.0 and tim23-1 conf 68.8*.
For O=C1CC(SCc2nc3ccccc3[nH]2)C(=O)N1c1ccc(Cl)cc1 (stereo unspecified) the results were SKKanGAS inh 15.7, tim10-1 inh 32.0, PfHsp90 set2 6.8, TIM10 inh 21.2 and tim23-1 inh 36.1.
For Oc1ccc(Cl)cc1-c1cc(-c2ccco2)[nH]n1 the results were SKKanGAS inh 9.5, tim10-1 inh 37.6, PfHsp90 set2 -35.9, TIM10 inh 49.1*, tim23-1 inh 71.8*, tim10 confirm 38.1* and tim23-1 conf 14.8.
Screening NNc1nc2c(Cl)c(Cl)ccc2s1 returned SKKanGAS inh 4.4, tim10-1 inh 22.5, PfHsp90 set2 6.5, TIM10 inh 41.1*, tim23-1 inh 68.2*, tim10 confirm 27.9* and tim23-1 conf 52.1*.
